# Data reported in PubChem BioAssay (Tox21).
# A number with no mark means an inactive call. Results filed as inconclusive are left out. Where a call stands in place of a potency, no number is given. Calls of active or inactive are those of the source. Unless noted, calls follow the shape of the dose curve; as a rule, active = well fitted curve in the direction sought with a large enough effect in the repeat runs; inconclusive = weak or mixed curves; inactive = no such curve, though single readings can be large; an effect the other way counts as inactive or inconclusive.
# How the values were obtained:
# [1] = qHTS assay for small molecule agonists of the p53 signaling pathway (AID 651631; calls by dose curve; also: nearly all actives have a fitted effect of over 15% in size)
# In short: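 Beta-lactamase reporter activity under p53 response elements was quantified in HCT-116 cells by FRET fluorescence, following 16 h incubation with test compounds at 37 °C and 2 h substrate development at room temperature.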
# [2] = qHTS assay for small molecules that induce genotoxicity in human embryonic kidney cells expressing luciferase-tagged ATAD5 (AID 651632); also: nearly all actives have a fitted effect of over 15% in size
# In short: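 Concentration-response screen for ATAD5 upregulation in HEK293T luciferase reporter cells; 16 hr treatment at 37C, then luminescence after 30 min with Amplite at room temperature.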
# [3] = qHTS assay for small molecule agonists of the p53 signaling pathway - cell viability (AID 651633; calls by dose curve;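 also: p53RE-bla HCT reporter cells with a stable beta-lactamase p53 reporter; series mostly up to about 83 µM; nearly all actives have a fitted effect of over 30% in size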)
# In short: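 p53RE-bla cells, seeded at 4,000 per well and rested 5 h at 37 C/5% CO2, received compounds in DMSO for 16 h at 37 C. CellTiter-Glo was then added, and luminescence was read after 30 min at room temperature to gauge cytotoxicity.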
# [4] = qHTS assay for small molecules that induce genotoxicity in human embryonic kidney cells expressing luciferase-tagged ATAD5 - cell viability (AID 651634; calls by dose curve; also: nearly all actives have a fitted effect of over 25% in size)
# In short: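 15.5 hr compound or vehicle exposure of HEK293T cells expressing luciferase-tagged ATAD5 at 37C; live-cell protease activity is read by fluorescence after 30 min of CellTiter-Fluor.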
# [5] = qHTS assay for small molecule disruptors of the mitochondrial membrane potential - cell viability (AID 720634; calls by dose curve;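 also: human HepG2 liver cancer cells; series mostly up to about 83 µM; nearly all actives have a fitted effect of over 20% in size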)
# In short: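 In this qHTS format, HepG2 cells plated overnight were pinned with compound, incubated 1 hr, and assayed for ATP luminescence with CellTiter-Glo after m-MPI dye addition.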
# [6] = qHTS assay to test for compound auto fluorescence at 590 nm (red) in HepG2 cells (AID 720674)
# In short: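 Intrinsic compound fluorescence in the red window (Ex/Em 540/590 nm) is measured in attached HepG2 cells exposed for 1 hr, DMSO vehicle as baseline, benchmarked to Rose Bengal sodium.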
# [7] = qHTS assay to test for compound auto fluorescence at 535 nm (green) in HepG2 cells (AID 720675)
# [8] = qHTS assay to test for compound auto fluorescence at 460 nm (blue) in HEK293 cells (AID 720678)
# In short: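 Intrinsic compound fluorescence is recorded in live HEK293 cultures after overnight incubation at 37C, 5% CO2, using excitation 405 nm and emission 460 nm. Values are referenced to triamterene.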
# [9] = qHTS assay to test for compound auto fluorescence at 590 nm (red) in HEK293 cells (AID 720679)
# In short: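 Red autofluorescence, HEK293 cells: 2,000 cells/well; attach 4-5 hr 37C; add 23 nL cpd or DMSO; incubate o/n 37C 5% CO2; read Ex540/Em590; Rose Bengal sodium reference.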
# [10] = qHTS assay to test for compound auto fluorescence at 535 nm (green) in HEK293 cells (AID 720680)
# [11] = qHTS assay to test for compound auto fluorescence at 460 nm (blue) in HEK293 cell free culture (AID 720681)
# In short: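 Test compounds were pinned into cell-free culture medium (DMEM with 10% FBS) and fluorescence was read directly at Ex/Em 405/460 nm. Signals were expressed as fluorescence equivalents of triamterene, with DMSO vehicle as control.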
# [12] = qHTS assay to test for compound auto fluorescence at 535 nm (green) in HEK293 cell free culture (AID 720682)
# In short: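 Each library compound, or DMSO control, is added by pintool to medium alone, comprising DMEM and 10% FBS. Emission at 535 nm following 485 nm excitation is quantified against fluorescein.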
# [13] = qHTS assay to test for compound auto fluorescence at 590 nm (red) in HEK293 cell free culture (AID 720683)
# In short: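 Tox21 10K library compounds were pinned into cell-free DMEM with 10% FBS and fluorescence was read at excitation 540 nm. Activity is expressed as Rose Bengal sodium equivalency.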
# [14] = qHTS assay to test for compound auto fluorescence at 590 nm (red) in HepG2 cell free culture (AID 720684)
# In short: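 Ex 540 / Em 590 nm read of compound in cell-free MEM (10% FBS). Rose Bengal sodium reference.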
# [15] = qHTS assay to test for compound auto fluorescence at 460 nm (blue) in HepG2 cell free culture (AID 720685)
# In short: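 Cell-free plates of MEM plus 10% FBS received 23 nL compound or DMSO vehicle; blue-channel (405/460 nm) intensity scored against triamterene as reference fluorophore.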
# [16] = qHTS assay to test for compound auto fluorescence at 535 nm (green) in HepG2 cell free culture (AID 720686)
# [17] = qHTS assay to test for compound auto fluorescence at 460 nm (blue) in HepG2 cells (AID 720687)
# In short: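 Cells (2,000/well in MEM with 10% FBS) attached overnight at 37 C, then were exposed to compound or DMSO for 1 hr at 37 C, 5% CO2. Fluorescence read at Ex/Em 405/460 nm, expressed as triamterene-equivalent signal.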
# [18] = qHTS assay for small molecule disruptors of the mitochondrial membrane potential (AID 720635); also: potency is read from the fitted curve at half-maximal effect
# In short: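 HepG2 cells (2,000/well) attached overnight at 37C, then took compound for 1 hr at 37C, 5% CO2. Mito-MPS dye was added for 30 min; fluorescence was read at 490/535 nm (monomers) and 540/590 nm (aggregates).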
# [19] = target: Glucocorticoid receptor (Homo sapiens) (UniProt P04150); assay: qHTS assay to identify small molecule agonists of the glucocorticoid receptor (GR) signaling pathway (AID 720691; active = well fitted activation curve with a large enough effect in the signal ratio in the repeat runs, not every such curve was filed as active; the % refers to the signal ratio)
# Sequence of Glucocorticoid receptor (Homo sapiens) (P04150 whole entry, looked up): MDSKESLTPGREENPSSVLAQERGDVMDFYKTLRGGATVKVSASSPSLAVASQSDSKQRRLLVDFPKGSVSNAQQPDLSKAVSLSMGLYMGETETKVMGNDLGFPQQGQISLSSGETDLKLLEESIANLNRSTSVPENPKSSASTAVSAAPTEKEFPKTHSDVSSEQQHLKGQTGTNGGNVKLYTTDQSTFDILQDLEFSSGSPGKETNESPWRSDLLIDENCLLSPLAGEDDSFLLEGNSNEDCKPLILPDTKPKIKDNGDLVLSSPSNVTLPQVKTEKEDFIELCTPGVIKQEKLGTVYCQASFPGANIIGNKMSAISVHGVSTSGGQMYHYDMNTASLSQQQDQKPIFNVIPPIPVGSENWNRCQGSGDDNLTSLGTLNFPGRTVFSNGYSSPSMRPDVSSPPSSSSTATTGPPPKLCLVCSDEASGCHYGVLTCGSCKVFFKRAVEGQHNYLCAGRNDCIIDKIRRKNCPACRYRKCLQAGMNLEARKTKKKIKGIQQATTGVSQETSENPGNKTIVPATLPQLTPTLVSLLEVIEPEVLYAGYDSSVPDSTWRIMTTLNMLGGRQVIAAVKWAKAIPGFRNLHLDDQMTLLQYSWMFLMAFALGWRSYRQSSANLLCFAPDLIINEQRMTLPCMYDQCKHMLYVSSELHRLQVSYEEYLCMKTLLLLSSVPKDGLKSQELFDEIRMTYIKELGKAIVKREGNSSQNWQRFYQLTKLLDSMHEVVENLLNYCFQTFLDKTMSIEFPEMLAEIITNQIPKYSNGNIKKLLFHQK
# In short: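 Measures GR pathway activation through a GRE-beta-lactamase reporter stably integrated in HeLa cells, with 18 h compound treatment at 37 C and fluorescence detection using a FRET substrate.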
# [20] = target: Glucocorticoid receptor (Homo sapiens) (UniProt P04150); assay: qHTS assay to identify small molecule antagonists of the glucocorticoid receptor (GR) signaling pathway (AID 720692; active = well fitted inhibition curve with a large enough effect in the signal ratio in the repeat runs, not every such curve was filed as active; the % refers to the signal ratio)
# In short: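 Tox21 10K library screened in concentration-response for blockade of dexamethasone (5 nM final)-induced GRE-bla reporter activity in HeLa cells; 18 h treatment, fluorescence read.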
smiles,measurement,setting,value
C=CCCCCCCCCCCCCCCCC,activation,[1],-3.57% [at 8.3 µM]
same,activation,[2],2.36% [at 8.08 µM]
same,"activity change, negative = cytotoxicity",[3],16.1% [at 8.08 µM]
same,"activity, negative = cytotoxicity",[4],7.59% [at 8.08 µM]
same,"activity change, negative = cytotoxicity",[5],11.3% [at 8.08 µM]
same,"fluorescence, relative to Rose Bengal",[6],0.0868% [at 3.72 µM]
same,"fluorescence, % of fluorescein control",[7],-0.0078% [at 3.72 µM]
same,"fluorescence, % of triamterene",[8],0.18% [at 3.72 µM]
same,"fluorescence, % of fluorescent control",[9],0.277% [at 3.72 µM]
same,"fluorescence, % of fluorescein",[10],0.013% [at 3.72 µM]
same,"fluorescence, % of fluorescent control",[11],-0.189% [at 3.72 µM]
same,activity change,[12],-0.098% [at 3.72 µM]
same,"fluorescence, % of fluorescent control",[13],-0.0981% [at 3.72 µM]
same,"fluorescence, % of Rose Bengal",[14],0.0296% [at 3.72 µM]
same,"fluorescence, % of fluorescent control",[15],-0.0068% [at 3.72 µM]
same,"fluorescence, % of fluorescein control",[16],-0.0312% [at 3.72 µM]
same,"fluorescence, % of fluorescent control",[17],0.0871% [at 3.72 µM]
Cc1ccc(S)cc1,Potency,[1],inactive
same,Potency,[2],inactive
same,Potency,[3],inactive
same,Potency,[4],inactive
same,Potency,[5],inactive
same,Potency,[18],inactive
same,outcome,[6],inactive
same,outcome,[7],inactive
same,Potency,[8],inactive
same,outcome,[9],inactive
same,outcome,[10],inactive
same,Potency,[11],inactive
same,outcome,[12],inactive
same,outcome,[13],inactive
same,outcome,[14],inactive
same,Potency,[15],inactive
same,outcome,[16],inactive
same,Potency,[17],inactive
Cc1nc2ccccn2c(=O)c1CCN1CCC(C(=O)c2ccc(F)cc2)CC1,Potency,[1],inactive
same,Potency,[2],inactive
same,Potency,[3],inactive
same,Potency,[4],inactive
same,Potency,[5],inactive
same,outcome,[6],inactive
same,outcome,[7],inactive
same,Potency,[8],inactive
same,outcome,[9],inactive
same,outcome,[10],inactive
same,Potency,[11],inactive
same,outcome,[12],inactive
same,outcome,[13],inactive
same,outcome,[14],inactive
same,Potency,[15],inactive
same,outcome,[16],inactive
same,Potency,[17],inactive
Cc1nc2ccccc2s1,Potency,[1],inactive
same,Potency,[2],inactive
same,Potency,[3],inactive
same,Potency,[4],inactive
same,Potency,[5],inactive
same,Potency,[18],inactive
same,outcome,[6],inactive
same,outcome,[7],inactive
same,Potency,[8],inactive
same,outcome,[9],inactive
same,outcome,[10],inactive
same,Potency,[11],inactive
same,outcome,[12],inactive
same,outcome,[13],inactive
same,outcome,[14],inactive
same,Potency,[15],inactive
same,outcome,[16],inactive
same,Potency,[17],inactive
CCCOC(=O)c1ccc(C(=O)OCCC)nc1,Potency,[1],inactive
same,Potency,[2],inactive
same,Potency,[3],inactive
same,Potency,[4],inactive
same,Potency,[5],inactive
same,Potency,[18],inactive
same,outcome,[7],inactive
same,Potency,[8],inactive
same,outcome,[9],inactive
same,outcome,[10],inactive
same,Potency,[11],inactive
same,outcome,[12],inactive
same,outcome,[13],inactive
same,Potency,[15],inactive
same,outcome,[16],inactive
same,Potency,[19],inactive
Cc1ccccc1N1C(=O)c2cc(S(N)(=O)=O)c(Cl)cc2NC1C (centres undefined),Potency,[1],inactive
same,Potency,[2],inactive
same,Potency,[3],inactive
same,Potency,[4],inactive
same,Potency,[5],inactive
same,Potency,[18],inactive
same,outcome,[6],inactive
same,outcome,[7],inactive
same,Potency,[8],inactive
same,outcome,[9],inactive
same,outcome,[10],inactive
same,Potency,[11],inactive
same,outcome,[12],inactive
same,outcome,[13],inactive
same,Potency,[15],inactive
same,outcome,[16],inactive
same,Potency,[19],inactive
CC(COc1ccc(C(C)(C)C)cc1)OS(=O)OCCCl (centres undefined),Potency,[1],inactive
same,Potency,[2],inactive
same,Potency,[3],inactive
same,Potency,[4],inactive
same,Potency,[5],inactive
same,Potency,[18],inactive
same,outcome,[6],inactive
same,outcome,[7],inactive
same,Potency,[8],inactive
same,outcome,[9],inactive
same,outcome,[10],inactive
same,Potency,[11],inactive
same,outcome,[12],inactive
same,outcome,[13],inactive
same,outcome,[14],inactive
same,Potency,[15],inactive
same,outcome,[16],inactive
CCC(=O)OC/C=C/c1ccccc1,Potency,[1],inactive
same,Potency,[2],inactive
same,Potency,[3],inactive
same,Potency,[4],inactive
same,Potency,[5],inactive
same,Potency,[18],inactive
same,outcome,[6],inactive
same,outcome,[7],inactive
same,Potency,[8],inactive
same,outcome,[9],inactive
same,outcome,[10],inactive
same,Potency,[11],inactive
same,outcome,[12],inactive
same,outcome,[13],inactive
same,outcome,[14],inactive
same,Potency,[15],inactive
same,outcome,[16],inactive
same,Potency,[17],inactive
same,Potency,[19],inactive
same,Potency,[20],inactive
CC(=O)Oc1ccc(C(=C2CCCCC2)c2ccc(OC(C)=O)cc2)cc1,Potency,[1],inactive
same,Potency,[2],inactive
same,Potency,[3],inactive
same,Potency,[4],inactive
same,Potency,[5],inactive
same,Potency,[18],inactive
same,outcome,[7],inactive
same,Potency,[8],inactive
same,outcome,[9],inactive
same,Potency,[11],inactive
same,outcome,[12],inactive
same,outcome,[13],inactive
same,outcome,[14],inactive
same,Potency,[15],inactive
same,outcome,[16],inactive
same,Potency,[17],inactive
O=C(/C=C/c1ccccc1)OCCCc1ccccc1,Potency,[1],inactive
same,Potency,[2],inactive
same,Potency,[3],inactive
same,Potency,[4],inactive
same,Potency,[5],inactive
same,Potency,[18],inactive
same,outcome,[6],inactive
same,outcome,[7],inactive
same,Potency,[8],inactive
same,outcome,[9],inactive
same,outcome,[10],inactive
same,Potency,[11],inactive
same,outcome,[12],inactive
same,outcome,[13],inactive
same,outcome,[14],inactive
same,Potency,[15],inactive
same,outcome,[16],inactive
same,Potency,[17],inactive
same,Potency,[19],inactive
CO[C@H]1O[C@H](CO)[C@@H](O)[C@H](O)[C@H]1O,Potency,[1],inactive
same,Potency,[2],inactive
same,Potency,[3],inactive
same,Potency,[4],inactive
same,Potency,[5],inactive
same,Potency,[18],inactive
same,outcome,[7],inactive
same,Potency,[8],inactive
same,outcome,[9],inactive
same,outcome,[10],inactive
same,Potency,[11],inactive
same,outcome,[12],inactive
same,outcome,[13],inactive
same,outcome,[14],inactive
same,Potency,[15],inactive
same,outcome,[16],inactive
same,Potency,[17],inactive
CCCCCCCCCOC(C)=O,Potency,[1],inactive
same,Potency,[2],inactive
same,Potency,[3],inactive
same,Potency,[4],inactive
same,Potency,[5],inactive
same,Potency,[18],inactive
same,outcome,[6],inactive
same,outcome,[7],inactive
same,Potency,[8],inactive
same,outcome,[9],inactive
same,Potency,[11],inactive
same,outcome,[12],inactive
same,outcome,[13],inactive
same,outcome,[14],inactive
same,Potency,[15],inactive
same,outcome,[16],inactive
same,Potency,[17],inactive
same,Potency,[19],inactive
same,Potency,[20],inactive
Cc1ccnc2ccccc12,Potency,[1],inactive
same,Potency,[2],inactive
same,Potency,[3],inactive
same,Potency,[4],inactive
same,Potency,[5],inactive
same,Potency,[18],19.3 µM (active)
same,outcome,[6],inactive
same,outcome,[7],inactive
same,Potency,[8],inactive
same,outcome,[9],inactive
same,outcome,[10],inactive
same,Potency,[11],inactive
same,outcome,[12],inactive
same,outcome,[13],inactive
same,outcome,[14],inactive
same,Potency,[15],inactive
same,outcome,[16],inactive
same,Potency,[17],inactive
same,Potency,[19],inactive
same,Potency,[20],inactive
CCCCCCOC(=O)C(C)C,Potency,[1],inactive
same,Potency,[2],inactive
same,Potency,[3],inactive
same,Potency,[4],inactive
same,Potency,[5],inactive
same,Potency,[18],inactive
same,outcome,[6],inactive
same,outcome,[7],inactive
same,Potency,[8],inactive
same,outcome,[9],inactive
same,outcome,[10],inactive
same,Potency,[11],inactive
same,outcome,[12],inactive
same,outcome,[13],inactive
same,outcome,[14],inactive
same,Potency,[15],inactive
same,outcome,[16],inactive
same,Potency,[17],inactive
